Holding throughout (details): concentration: 10 µM; 24 h
Test [1] relates to HCC1569. Kind of test: cell number relative to DMSO (% of DMSO); higher = more cells (less growth inhibition / toxicity). Summed up:
(§1)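 Compounds were applied at 10 µM for 24 h at 37 °C, in triplicate, to HCC1569 and TDF cells. The cells were then fixed and stained for H1.0, and nuclei were counterstained with DAPI. Nuclear H1.0 intensity or cell number is reported relative to the plate control as a percent, taking the median of replicates. Smoothing for positional effects was applied to HCC1569 values only.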

Test [2] deals with TDF. Described as above. Summed up: as §1
For test [3], the system named is TDF. Kind of test: H1.0 immunofluorescence intensity relative to DMSO (% of DMSO); higher = stronger H1.0 induction, active = 120 or more. The gist of the method: as §1
Test [4] deals with HCC1569. Nature of the test: H1.0 immunofluorescence intensity relative to DMSO (% of DMSO); higher = stronger H1.0 induction, active = 140 or more. The gist of the method: as §1

Each structure is given as a SMILES string.
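Wherever H1.0 immunofluorescence intensity relative to DMSO is given: TDF is a line of transformed human dermal fibroblasts of mesenchymal origin.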
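Wherever cell number relative to DMSO is given: TDF denotes transformed human dermal fibroblasts of mesenchymal origin.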

For `CCCCCC=CCC(O)C=CC=CCCC(=O)O` [Tetranor-12(R)-HETE], the cell number amounted to 104 in test [1] and 93.9 in test [2]. Moreover, the values for the H1.0 immunofluorescence intensity in test [3] and in test [4] were 100 (inactive) and 102 (inactive), respectively.

Regarding `Cc1ccc(Cl)c(Nc2ccccc2C(=O)[O-])c1Cl.[Na+]` [sodium 2-(2,6-dichloro-3-methylanilino)benzoate], the cell number in test [1] is 99.4; in test [2], 111. Moreover, the results for the H1.0 immunofluorescence intensity in test [3] and in test [4] were 97.9 (inactive) and 102 (inactive), respectively.

With `C=CCc1ccccc1OCC(O)CNC(C)C.Cl` (stereo unspecified) [Alprenolol.HCl], the values for the cell number in test [1] and in test [2] were 102 and 105, respectively. The results for the H1.0 immunofluorescence intensity in test [3] and in test [4] were 90.6 (inactive) and 102 (inactive), respectively.

For `CC12CCc3occc3C1CCC13CC(=O)C(CCC12)C3` (stereo unspecified) [16-Oxocafestol], the cell number in test [1] is 101; in test [2], 97.5. Also, the H1.0 immunofluorescence intensity was 97.4 (inactive) in test [3] and 98.5 (inactive) in test [4].

Regarding `NC(C(=O)O)C1CC(Cl)=NO1` (stereo unspecified) [Acivicin], the cell number in test [1] amounted to 93.2; in test [2], 68.8. Moreover, the H1.0 immunofluorescence intensity in test [3] was 122 (active); in test [4], 108 (inactive).

Turning to `Nc1ccc2c3c(cccc13)C(=O)NC2=O` [4-Amino-1,8-naphthalimide], the cell number in test [1] was 94.1; in test [2], 77.8. For the same compound, the figures for the H1.0 immunofluorescence intensity in test [3] and in test [4] were 104 (inactive) and 150 (active), respectively.

Regarding `CCn1cc(C(=O)O)c(=O)c2cc(F)c(N3CCNC(C)C3)c(F)c21.Cl` (stereo unspecified) [Lomefloxacin hydrochloride], the cell number stood at 101 in test [1] and 102 in test [2]. Moreover, the results for the H1.0 immunofluorescence intensity in test [3] and in test [4] were 92.2 (inactive) and 92.9 (inactive), respectively.

Take `Cn1nc2c3c(cccc31)C(=O)c1ccccc1-2` [JNK Inhibitor,                    Negative Control]: the figures for the cell number in test [1] and in test [2] were 102 and 95.3, respectively. Moreover, the H1.0 immunofluorescence intensity in test [3] is 90.4 (inactive); in test [4], 136 (inactive).

In the case of `COc1ccc(CNC(=O)c2sc3nc(C)cc(C)c3c2N)cc1`, the cell number in test [1] was determined as 100; in test [2], 102. For the same compound, the H1.0 immunofluorescence intensity in test [3] was 97.5 (inactive); in test [4], 101 (inactive).

For the origin of these results see the supplement of paper PMC7156485.
